Laboratory results from the supplement of paper PMC8728848.
Many of the other results were omitted from the sample, so the strongest signals are more common in it than they were.

Experiments:
Test in all cases: glycan array binding signal (z-score within array); higher = stronger binding
Settings in all cases: glycan notation: IUPAC condensed, linker removed
[1] = target: Fuc(a1-2)Gal(b1-3)GalNAc(b1-4)[Neu5Ac(a2-3)]Gal(b1-4)Glc
Summary of the method: (§1)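 Columns mapping to the same glycan were averaged after glycan names were converted to IUPAC-condensed notation. The data come from 3228 arrays in the Consortium for Functional Glycomics database, limited to those with an available protein sequence. Binding is reported as a within-array Z-score averaged across arrays of one protein sequence and across linkers.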

[2] = target: Fuc(a1-2)Gal(b1-3)[Fuc(a1-4)]GlcNAc(b1-2)Man(a1-3)[Fuc(a1-2)Gal(b1-3)[Fuc(a1-4)]GlcNAc(b1-2)Man(a1-6)]Man(b1-4)GlcNAc(b1-4)GlcNAc
Summary of the method: as §1

[3] = target: Fuc(a1-2)Gal(b1-4)[Fuc(a1-3)]GlcNAc(b1-2)[Fuc(a1-2)Gal(b1-4)[Fuc(a1-3)]GlcNAc(b1-4)]Man(a1-3)[Fuc(a1-2)Gal(b1-4)[Fuc(a1-3)]GlcNAc(b1-2)Man(a1-6)]Man(b1-4)GlcNAc(b1-4)GlcNAc
Summary of the method: as §1

[4] = target: Fuc(a1-2)Gal(b1-4)[Fuc(a1-3)]GlcNAc(b1-3)GalNAc
Summary of the method: as §1

[5] = target: Fuc(a1-2)[Gal(a1-3)]Gal(b1-3)GlcNAc(b1-3)GalNAc
Summary of the method: as §1

[6] = target: Fuc(a1-2)[Gal(a1-3)]Gal(b1-4)[Fuc(a1-3)]GlcNAc(b1-3)GalNAc
Summary of the method: as §1

[7] = target: Fuc(a1-2)[GalNAc(a1-3)]Gal(b1-3)GalNAc(a1-3)[Fuc(a1-2)]Gal(b1-4)GlcNAc
Summary of the method: as §1

[8] = target: Fuc(a1-2)[GalNAc(a1-3)]Gal(b1-3)GlcNAc(b1-3)GalNAc
Summary of the method: as §1

[9] = target: Fuc(a1-2)[GalNAc(a1-3)]Gal(b1-4)GlcNAc(b1-3)GalNAc
Summary of the method: as §1

[10] = target: Fuc(a1-2)[GalNAc(a1-3)]Gal(b1-4)[Fuc(a1-3)]GlcNAc(b1-3)GalNAc
Summary of the method: as §1

[11] = target: Fuc(a1-3)[Gal(b1-4)]GlcNAc(b1-2)Man(a1-6)[Gal(b1-4)GlcNAc(b1-2)Man(a1-3)]Man(b1-4)GlcNAc(b1-4)GlcNAc
Summary of the method: as §1

[12] = target: Fuc(a1-3)[Gal3S(b1-4)]GlcNAc6S
Summary of the method: as §1

[13] = target: Fuc(a1-3)[GalNAc(b1-4)]GlcNAc
Summary of the method: as §1

[14] = target: Gal(a1-3)Gal(b1-3)GlcNAc(b1-2)Man(a1-3)[Gal(a1-3)Gal(b1-3)GlcNAc(b1-2)Man(a1-6)]Man(b1-4)GlcNAc(b1-4)GlcNAc
Summary of the method: as §1

Gal(b1-2)Gal = target: Gal(b1-2)Gal
Summary of the method: as §1

[15] = target: Gal(b1-3)GlcNAc(b1-3)Gal(b1-3)GlcNAc
Summary of the method: as §1

[16] = target: Gal(b1-3)GlcNAc(b1-6)Gal(b1-4)GlcNAc
Summary of the method: as §1

[17] = target: Gal(b1-4)GlcNAc(b1-3)[GlcNAc(b1-6)]Gal(b1-4)GlcNAc
Summary of the method: as §1

Gal(b1-6)Gal = target: Gal(b1-6)Gal
Summary of the method: as §1

Gal3S(b1-4)Glc6S = target: Gal3S(b1-4)Glc6S
Summary of the method: as §1

Gal3S(b1-4)GlcNAc6S = target: Gal3S(b1-4)GlcNAc6S
Summary of the method: as §1

[18] = target: GalNAc(a1-3)GalNAc(a1-3)Gal(a1-4)Gal(b1-4)GlcNAc
Summary of the method: as §1

GalNAc(b1-3)Gal = target: GalNAc(b1-3)Gal
Summary of the method: as §1

[19] = target: GalNAc(b1-3)Gal(a1-4)Gal(b1-4)GlcNAc(b1-3)Gal(b1-4)Glc
Summary of the method: as §1

[20] = target: GalNAc(b1-3)Gal(a1-6)Gal(b1-4)Glc
Summary of the method: as §1

GlcA(b1-3)GlcNAc = target: GlcA(b1-3)GlcNAc
Summary of the method: as §1

[21] = target: GlcNAc(a1-3)Gal(b1-4)GlcNAc
Summary of the method: as §1

[22] = target: GlcNAc(b1-3)Gal(b1-4)GlcNAc(b1-3)Gal(b1-4)GlcNAc
Summary of the method: as §1

[23] = target: GlcNAc(b1-4)[GlcNAc(b1-6)]GalNAc
Summary of the method: as §1

Man(a1-2)Man(a1-3)Man = target: Man(a1-2)Man(a1-3)Man
Summary of the method: as §1

Neu5Ac(a2-3)Gal = target: Neu5Ac(a2-3)Gal
Summary of the method: as §1

[24] = target: Neu5Ac(a2-3)Gal(b1-3)GalNAc(b1-4)[Neu5Ac(a2-3)]Gal(b1-4)Glc
Summary of the method: as §1

[25] = target: Neu5Ac(a2-3)Gal(b1-3)GlcNAc
Summary of the method: as §1

[26] = target: Neu5Ac(a2-3)Gal(b1-3)GlcNAc(b1-3)Gal(b1-3)GlcNAc
Summary of the method: as §1

Neu5Ac(a2-3)Gal(b1-4)Glc = target: Neu5Ac(a2-3)Gal(b1-4)Glc
Summary of the method: as §1

[27] = target: Neu5Ac(a2-3)Gal(b1-4)GlcNAc(b1-3)Gal(b1-4)GlcNAc
Summary of the method: as §1

[28] = target: Neu5Ac(a2-3)Gal(b1-4)GlcNAc(b1-3)Gal(b1-4)GlcNAc(b1-3)Gal(b1-4)GlcNAc
Summary of the method: as §1

[29] = target: Neu5Ac(a2-3)Gal(b1-4)GlcNAc(b1-3)Gal(b1-4)[Fuc(a1-3)]GlcNAc
Summary of the method: as §1

[30] = target: Neu5Ac(a2-3)Gal(b1-4)[Fuc(a1-3)]GlcNAc6S
Summary of the method: as §1

[31] = target: Neu5Ac(a2-6)Gal(b1-4)GlcNAc(b1-2)Man(a1-3)[Man(a1-6)]Man(b1-4)GlcNAc(b1-4)GlcNAc
Summary of the method: as §1

[32] = target: Neu5Gc(a2-3)Gal(b1-4)[Fuc(a1-3)]GlcNAc
Summary of the method: as §1

B1: PILRa (Homo sapiens), Q9UKJ1 (protein)
chain: MGRPLLLPLLPLLLPPAFLQPSGSTGSGPSYLYGVTQPKHLSASMGGSVEIPFSFYYPWELATAPDVRISWRRGHFHRQSFYSTRPPSIHKDYVNRLFLNWTEGQKSGFLRISNLQKQDQSVYFCRVELDTRSSGRQQWQSIEGTKLSITQAVTTTTQRPSSMTTTWRLSSTTTTTGLRVTQGKRRSDSWHISLETAVGVAVAVTVLGIMILGLICLLRWRRRKGQQRTKATTPAREPFQNTEEPYENIRNEGQNTDPKLNPKDDGIVYASLALSSSTSPRAPPSHRPLKSPQNETLYSVLKA
glycan array binding signal (z-score) [1]: -0.102 | glycan array binding signal (z-score) [2]: 4.38 | glycan array binding signal (z-score) [3]: 4.02 | glycan array binding signal (z-score) [4]: 5.45 | glycan array binding signal (z-score) [5]: 0.023 | glycan array binding signal (z-score) [6]: 3.41 | glycan array binding signal (z-score) [7]: -0.142 | glycan array binding signal (z-score) [8]: 4.4 | glycan array binding signal (z-score) [9]: -0.194 | glycan array binding signal (z-score) [10]: 9.37 | glycan array binding signal (z-score) [11]: -0.546 | glycan array binding signal (z-score) [12]: -0.051 | glycan array binding signal (z-score) [13]: -0.102 | glycan array binding signal (z-score) [14]: 4.98 | glycan array binding signal (z-score) (Gal(b1-2)Gal): 0.001 | glycan array binding signal (z-score) [15]: 0.263 | glycan array binding signal (z-score) [16]: -0.136 | glycan array binding signal (z-score) [17]: -0.338 | glycan array binding signal (z-score) (Gal(b1-6)Gal): -0.177 | glycan array binding signal (z-score) (Gal3S(b1-4)Glc6S): 0.618 | glycan array binding signal (z-score) (Gal3S(b1-4)GlcNAc6S): -0.01 | glycan array binding signal (z-score) [18]: -0.27 | glycan array binding signal (z-score) (GalNAc(b1-3)Gal): 0.508 | glycan array binding signal (z-score) [19]: -0.169 | glycan array binding signal (z-score) [20]: -0.215 | glycan array binding signal (z-score) (GlcA(b1-3)GlcNAc): 6.02 | glycan array binding signal (z-score) [21]: 0.089 | glycan array binding signal (z-score) [22]: -0.259 | glycan array binding signal (z-score) [23]: -0.213 | glycan array binding signal (z-score) (Man(a1-2)Man(a1-3)Man): -0.144 | glycan array binding signal (z-score) (Neu5Ac(a2-3)Gal): -0.314 | glycan array binding signal (z-score) [24]: -0.281 | glycan array binding signal (z-score) [25]: 0.854 | glycan array binding signal (z-score) [26]: -0.15 | glycan array binding signal (z-score) (Neu5Ac(a2-3)Gal(b1-4)Glc): -0.248 | glycan array binding signal (z-score) [27]: 1.17 | glycan array binding signal (z-score) [28]: -0.327 | glycan array binding signal (z-score) [29]: -0.125 | glycan array binding signal (z-score) [30]: -0.092 | glycan array binding signal (z-score) [31]: -0.177 | glycan array binding signal (z-score) [32]: -0.343
